Test results as given in PubChem BioAssay (NCI).
Compounds without any hit were thinned out: in the full panel of roughly 83,000, 20% have a hit.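 48-hour exposure, single concentration, 96-well plates; percent growth endpoint where 0 means no net growth. Active: below 10.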 Calls of active or inactive are those of the source.

Legend:
Experiment in all cases: NCI-60 one-dose screen, 48 h (100 = growth as untreated, 0 = no growth, -100 = all killed)
Settings in all cases: 10 µM unless noted
HCT-15 colon = system: HCT-15 colon
HT29 colon = system: HT29 colon
SNB-75 CNS = system: SNB-75 CNS
SNB-19 CNS = system: SNB-19 CNS
U251 CNS = system: U251 CNS
PC-3 prostate = system: PC-3 prostate
SK-MEL-5 melanoma = system: SK-MEL-5 melanoma
UACC-62 melanoma = system: UACC-62 melanoma
LOX IMVI melanoma = system: LOX IMVI melanoma
SK-MEL-28 melanoma = system: SK-MEL-28 melanoma

Measured: growth

CCOc1cc(N)ccc1C(=O)NCCCN(CC)CC
inactive: HCT-15 colon 106% | HT29 colon 102% | SNB-75 CNS 85% | SNB-19 CNS 102% | U251 CNS 104% | PC-3 prostate 101% | SK-MEL-5 melanoma 100% | UACC-62 melanoma 95.5% | LOX IMVI melanoma 100% | SK-MEL-28 melanoma 97.5%

COc1cc(C2CC(=O)Nc3n[nH]c(-c4ccccc4)c32)cc(OC)c1OC (stereo not given)
inactive: HCT-15 colon 68.4% | HT29 colon 47.1% | SNB-75 CNS 47.7% | SNB-19 CNS 75.4% | U251 CNS 62.9% | PC-3 prostate 59.3% | SK-MEL-5 melanoma 68% | UACC-62 melanoma 38% | LOX IMVI melanoma 70.3% | SK-MEL-28 melanoma 66.5%

CCCCCCCCCCCCCCCCCC1=NCCN1C(=O)OCCO
inactive: SNB-75 CNS 45.1% | SNB-19 CNS 75.9% | PC-3 prostate 28.4% | SK-MEL-5 melanoma 80.3% | UACC-62 melanoma 59.6% | LOX IMVI melanoma 27.8% | SK-MEL-28 melanoma 61.3%
active: HCT-15 colon -8.42% | HT29 colon -47.6% | U251 CNS -46%

CC(C)n1nc(C#Cc2cccc3cc(-c4cccc(C(F)(F)F)c4)ncc23)c2c(N)ncnc21
inactive: HCT-15 colon 64.3% | HT29 colon 29.7% | SNB-19 CNS 99.6% | U251 CNS 63.6% | PC-3 prostate 59.6% | SK-MEL-5 melanoma 85.1% | UACC-62 melanoma 66.6% | LOX IMVI melanoma 58.1% | SK-MEL-28 melanoma 83.3%
active: SNB-75 CNS -4.27%

Cc1ccc(C)c2c1C(=O)OC2=O
inactive: HCT-15 colon 101% | HT29 colon 93.1% | SNB-75 CNS 91.2% | SNB-19 CNS 107% | U251 CNS 104% | PC-3 prostate 97.7% | SK-MEL-5 melanoma 102% | UACC-62 melanoma 101% | LOX IMVI melanoma 98.4% | SK-MEL-28 melanoma 92.9%

Cc1c2c(cn1Cc1ccccc1)CCc1cn[nH]c1-2
inactive: HCT-15 colon 99.3% | HT29 colon 94.5% | SNB-75 CNS 92.2% | SNB-19 CNS 86.9% | U251 CNS 89.3% | PC-3 prostate 74.9% | SK-MEL-5 melanoma 89% | UACC-62 melanoma 76.8% | LOX IMVI melanoma 90.8% | SK-MEL-28 melanoma 105%

O=C(NCCOCCOCCNc1cccc2c1C(=O)N(C1CCCNC1=O)C2=O)c1cc2c(o1)C(=O)c1ccccc1C2=O (stereo not given)
active: HCT-15 colon -65.3% | HT29 colon 2.43% | SNB-75 CNS -98.3% | SNB-19 CNS 3.8% | U251 CNS -36.4% | PC-3 prostate 4.67% | SK-MEL-5 melanoma -98.7% | UACC-62 melanoma -81.7% | LOX IMVI melanoma -59% | SK-MEL-28 melanoma -28.6%

COc1cc2c(c(OC)c1OC)C(=O)/C(=C/c1cc(C)c(O)c(C)c1)S2
active: SNB-75 CNS 4.46% | SK-MEL-5 melanoma 4.33%
inactive: HCT-15 colon 25.4% | HT29 colon 82.4% | SNB-19 CNS 39.2% | U251 CNS 33% | PC-3 prostate 30.9% | UACC-62 melanoma 50.8% | LOX IMVI melanoma 26.4% | SK-MEL-28 melanoma 59.3%

COc1ccc(NC(=O)c2cccc(-c3cc(=O)c4c(O)c(OC)c(OC)cc4o3)c2)cc1
active: SNB-75 CNS -5.24%
inactive: HCT-15 colon 107% | HT29 colon 87.7% | SNB-19 CNS 61.6% | U251 CNS 73.2% | PC-3 prostate 86.2% | SK-MEL-5 melanoma 91.4% | UACC-62 melanoma 81.1% | LOX IMVI melanoma 79.7% | SK-MEL-28 melanoma 104%

CCNCCNc1cc(-c2ccc(C#N)cc2)c(C#N)c2nc3ccccc3n12
inactive: HCT-15 colon 33.6% | SNB-19 CNS 51% | PC-3 prostate 44.7% | SK-MEL-5 melanoma 65.7%
active: HT29 colon 4.72% | SNB-75 CNS -20.4% | U251 CNS -23.4% | UACC-62 melanoma -34.8% | LOX IMVI melanoma -53.9% | SK-MEL-28 melanoma -47.7%

CCCCn1c(=O)[nH]c(N)c(C(c2ccc(F)cc2)c2c(N)[nH]c(=O)n(CCCC)c2=O)c1=O
inactive: HCT-15 colon 95.7% | HT29 colon 66.4% | SNB-75 CNS 62.2% | SNB-19 CNS 74% | U251 CNS 65.3% | PC-3 prostate 53.9% | SK-MEL-5 melanoma 36.7% | UACC-62 melanoma 55.6% | LOX IMVI melanoma 58.9% | SK-MEL-28 melanoma 74.7%

O=[N+]([O-])c1ccc(-c2cc3c(Nc4ccc(Sc5nc6ccccc6s5)c(Cl)c4)ncnc3s2)cc1
inactive: HCT-15 colon 23.7% | HT29 colon 13.9% | SNB-75 CNS 83.9% | SNB-19 CNS 23.7% | U251 CNS 23% | PC-3 prostate 28.3% | SK-MEL-5 melanoma 59.1% | UACC-62 melanoma 54.9% | LOX IMVI melanoma 29.6% | SK-MEL-28 melanoma 75.2%

C[C@@H]1C(=O)N(C[C@H](Cc2ccccc2)NC(=O)OCc2ccccc2)[C@]1(Cc1ccccc1)C(=O)OC(C)(C)C
inactive: HCT-15 colon 62.9% | HT29 colon 56.3% | SNB-75 CNS 68.7% | SNB-19 CNS 71.7% | U251 CNS 63.2% | PC-3 prostate 27.5% | SK-MEL-5 melanoma 58.8% | UACC-62 melanoma 51.9% | LOX IMVI melanoma 73.3% | SK-MEL-28 melanoma 85.3%

CN(C)c1ccc2cc(-c3ccc(Cl)c(Cl)c3)c(N)nc2c1
inactive: HCT-15 colon 32.1% | SNB-75 CNS 63.3% | SNB-19 CNS 63.6% | U251 CNS 31.1% | PC-3 prostate 27.6% | UACC-62 melanoma 57.2% | LOX IMVI melanoma 20.6% | SK-MEL-28 melanoma 47.4%
active: HT29 colon 2.59% | SK-MEL-5 melanoma -58.8%

CSc1nc(N)c(CNC(C)c2ccccc2)c(=O)n1C (stereo not given)
inactive: HCT-15 colon 104% | HT29 colon 105% | SNB-75 CNS 93.4% | SNB-19 CNS 98.9% | U251 CNS 95% | PC-3 prostate 101% | SK-MEL-5 melanoma 113% | UACC-62 melanoma 98.8% | LOX IMVI melanoma 92.3% | SK-MEL-28 melanoma 109%

CN1CCN(CCCOc2ccc3nc(Nc4cc(Cl)cc(Cl)c4)ccc3c2)CC1
active: HCT-15 colon -87.6% | HT29 colon -94.4% | SNB-75 CNS -94.5% | SNB-19 CNS -76.2% | U251 CNS -87.5% | PC-3 prostate -57.8% | SK-MEL-5 melanoma -94.9% | UACC-62 melanoma -81.5% | LOX IMVI melanoma -94.4% | SK-MEL-28 melanoma -87.2%

CCn1nc(C#Cc2c(C)ccc3c(Nc4ccc(Cl)cc4)nccc23)c2c(N)ncnc21
inactive: HCT-15 colon 23.3% | U251 CNS 26% | PC-3 prostate 18.9% | LOX IMVI melanoma 11.3%
active: HT29 colon 2.98% | SNB-75 CNS -8.46% | SNB-19 CNS 9% | SK-MEL-5 melanoma -43.9% | UACC-62 melanoma -4.21% | SK-MEL-28 melanoma 0.371%

COc1cc(C(=O)Nc2cc(O)c(CC=C(C)C)c(O)c2)cc2c1O[C@]1(C)CC[C@@H](O)C(C)(C)[C@H]1C2
inactive: HCT-15 colon 13.3% | SNB-75 CNS 17.9% | SNB-19 CNS 53.4% | U251 CNS 16.3% | PC-3 prostate 18.2% | SK-MEL-28 melanoma 30%
active: HT29 colon 1.4% | SK-MEL-5 melanoma -23.5% | UACC-62 melanoma 8.82% | LOX IMVI melanoma -12%

CCOc1cc(C2C(Cl)C(=O)N2n2cnnc2)ccc1O (stereo not given)
inactive: HCT-15 colon 103% | HT29 colon 96.9% | SNB-75 CNS 72.5% | SNB-19 CNS 102% | U251 CNS 98.5% | PC-3 prostate 91.1% | SK-MEL-5 melanoma 106% | UACC-62 melanoma 95.5% | LOX IMVI melanoma 101% | SK-MEL-28 melanoma 105%

CS(=O)(=O)c1ccc(-c2nc3cc(Cl)ccc3n2CC(=O)NO)cc1
inactive: HCT-15 colon 102% | HT29 colon 95.6% | SNB-75 CNS 73.7% | SNB-19 CNS 96.4% | U251 CNS 93.1% | PC-3 prostate 95.7% | SK-MEL-5 melanoma 103% | UACC-62 melanoma 92.6% | LOX IMVI melanoma 97.9% | SK-MEL-28 melanoma 100%

C=CC(=O)Nc1cccc(C)c1Nc1cc(-c2cccnc2Cc2c(C)c(OC)cc(OC)c2C)ncn1
inactive: HCT-15 colon 42.3% | SNB-75 CNS 23.9% | SNB-19 CNS 23.3% | SK-MEL-5 melanoma 57.9% | UACC-62 melanoma 38% | LOX IMVI melanoma 13.9% | SK-MEL-28 melanoma 44.3%
active: HT29 colon 5.04% | U251 CNS -16.1% | PC-3 prostate 8.05%

Cc1nc(Nc2ccc(N)cc2)c2ccccc2n1
inactive: HCT-15 colon 89.4% | HT29 colon 88.9% | SNB-75 CNS 103% | SNB-19 CNS 97.7% | U251 CNS 99.1% | PC-3 prostate 91% | SK-MEL-5 melanoma 91.9% | UACC-62 melanoma 98.5% | LOX IMVI melanoma 90.7% | SK-MEL-28 melanoma 114%

CCN1CCN(c2ccc(Nc3cc(-c4cccnc4Nc4c(Cl)c(OC)cc(OC)c4Cl)ncn3)cc2)CC1
inactive: HCT-15 colon 63.3% | HT29 colon 31.9% | SNB-75 CNS 42.8% | SNB-19 CNS 81% | U251 CNS 71.6% | PC-3 prostate 55.3% | SK-MEL-5 melanoma 74% | UACC-62 melanoma 85.9% | LOX IMVI melanoma 44.7% | SK-MEL-28 melanoma 100%

Cc1ccc(NC(=O)C(Cl)Cl)cc1
inactive: HCT-15 colon 105% | HT29 colon 92.7% | SNB-75 CNS 101% | SNB-19 CNS 101% | U251 CNS 94.7% | PC-3 prostate 91.8% | SK-MEL-5 melanoma 99.4% | UACC-62 melanoma 98.6% | LOX IMVI melanoma 99.6% | SK-MEL-28 melanoma 98.2%

CN1C(=O)CCC(N2C(=O)c3cccc(NCCOCCOCCNC(=O)c4cc5c(o4)C(=O)c4ccccc4C5=O)c3C2=O)C1=O (stereo not given)
active: HCT-15 colon -79% | HT29 colon 0.328% | SNB-75 CNS -98.2% | SNB-19 CNS 1.34% | U251 CNS -5.25% | PC-3 prostate 7.64% | SK-MEL-5 melanoma -97% | UACC-62 melanoma -91% | LOX IMVI melanoma -53.6% | SK-MEL-28 melanoma -19.9%

CCNCCNc1cc(-c2ccc(C(F)(F)F)cc2)c(C#N)c2nc3cc(Cl)c(Cl)cc3n12
active: HCT-15 colon -80.1% | HT29 colon -85.5% | SNB-75 CNS -93.7% | SNB-19 CNS -62.7% | U251 CNS -94% | PC-3 prostate -88.4% | SK-MEL-5 melanoma -98.9% | UACC-62 melanoma -63.3% | LOX IMVI melanoma -74% | SK-MEL-28 melanoma -96.5%

O=C1C2=C(CCN(Cc3ccccc3)C2)N2CCN=C2N1Cc1ccc(F)cc1F
inactive: HCT-15 colon 20.4% | HT29 colon 34% | SNB-75 CNS 46.7% | SNB-19 CNS 30.1% | U251 CNS 21.3% | PC-3 prostate 21.3% | SK-MEL-5 melanoma 27.5% | UACC-62 melanoma 44.5% | LOX IMVI melanoma 39.3% | SK-MEL-28 melanoma 57.9%
